These results are taken from PubChem BioAssay.

The source made the active and inactive calls. How the calls were made is not given here.

Sequence of Pantothenate synthetase (Mycobacterium tuberculosis (strain ATCC 25618 / H37Rv)) (P9WIL5 whole entry, looked up): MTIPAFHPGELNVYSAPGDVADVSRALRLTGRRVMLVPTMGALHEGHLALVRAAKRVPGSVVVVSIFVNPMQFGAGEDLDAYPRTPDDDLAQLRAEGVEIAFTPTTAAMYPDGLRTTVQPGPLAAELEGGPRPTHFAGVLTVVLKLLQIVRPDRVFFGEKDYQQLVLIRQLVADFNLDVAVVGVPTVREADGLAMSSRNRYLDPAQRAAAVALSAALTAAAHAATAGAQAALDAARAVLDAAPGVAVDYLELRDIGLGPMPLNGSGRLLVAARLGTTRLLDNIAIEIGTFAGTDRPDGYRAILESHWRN

The test has as its target Pantothenate synthetase (Mycobacterium tuberculosis (strain ATCC 25618 / H37Rv)) (UniProt P9WIL5). The experiment in a line: Recombinant Mtb pantothenate synthetase (PanC) inhibitors, coupled enzyme, confirmatory (AID 375).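 Further: 0% = full reaction with vehicle and 100% = no enzyme background.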 To be noted: coupled enzyme assay; at 10 µM, active compounds read high.
Consider `CC(C)C12CN3CC(C(C)C)(CN(C1)C3c1ccc3c(c1)OCO3)C2=O` (stereo not drawn), for which the inhibition was 0% (inactive).

Turning to `O=C(CN(C(=O)CCC(=O)Nc1nccs1)c1ccccc1F)NCC1CCCO1` (stereo not drawn), the inhibition was 2% (inactive). Then `Cn1cnc2c(N3CCCCC3)nccc21`, with 0% (inactive); and `COC(=O)c1ccccc1NC(=O)Nc1cccs1`, with 7% (inactive). Then `Cc1cccc2c1nc(-c1ccccc1)n1cnnc21`, with 0% (inactive); and `N#Cc1nc(-c2ccccc2Cl)oc1N1CCOCC1`, with 0% (inactive); and `O=C(Nc1ccccc1N1CCN(C(=O)c2ccc(Cl)cc2)CC1)c1cc2ccccc2o1`, with 3% (inactive). The same measure for `CCOc1ccccc1Nc1ncnc2ccccc12`: 6% (inactive); for `Cc1cn2c(-c3ccncc3)nnc2s1`: 0% (inactive).

On to `Cn1c(=O)c2c(nc3sccn32)n(C)c1=O`, for which the inhibition was 0% (inactive).

Turning to `O=C(O)c1ccc(COc2c(F)c(F)c(F)c(F)c2F)o1`, the inhibition was 0% (inactive). The same measure for `CC(C)NC(=O)NC(=O)COc1cccc2c1OC(C)(C)C2`: 0% (inactive). For the molecule `CCN(CC)Cc1csc(C(N)=O)c1`, the inhibition is 5% (inactive). With `O=C(O)CC(NC(=O)c1ccccc1NC(=O)c1ccccc1)C(=O)O` (stereo not drawn), the inhibition is 0% (inactive). Then `Cc1nnc(SCCn2c(Br)nc3c2c(=O)n(C)c(=O)n3C)s1`, with 1% (inactive); and `CCN(CC(=O)Nc1ccc2c(c1)OCCO2)Cc1cc(=O)oc2cc(C)c(C)cc12`, with 0% (inactive). Then `CC1CCN(Cc2ccc(-c3nn[nH]n3)cc2)CC1`, with 0% (inactive). Then `Cc1cc(NC(=O)c2ccc3nc(-c4ccccc4)c(-c4ccccc4)nc3c2)no1`, with 0% (inactive).

As usually defined, the inhibition is the share of the control response that was lost under treatment.
